Our source for the growth values is PubChem BioAssay (NCI).

Test systems include HCT-15 colon; HT29 colon; SNB-75 CNS; SNB-19 CNS; U251 CNS; PC-3 prostate; SK-MEL-5 melanoma; UACC-62 melanoma; LOX IMVI melanoma; SK-MEL-28 melanoma; SK-MEL-2 melanoma; EKVX NSCLC; SN12C renal; UO-31 renal; TK-10 renal; ACHN renal; CAKI-1 renal; CCRF-CEM leukemia; MOLT-4 leukemia; A498 renal.
Assay in all cases: NCI-60 one-dose screen, 48 h (100 = growth as untreated, 0 = no growth, -100 = all killed)
Common to all, as to conditions: 10 µM unless noted

Each structure is given as a SMILES string. About 83,000 compounds went through this panel and 20% of them were active in at least one assay; those are over-represented in the sample as a whole.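 How to read the values: 0–100, growth inhibition (40 = 60% inhibited); 0, no net growth; -100 to 0, cell death (-40 = 40% of starting cells died; -100 = all dead).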 Values without a mark were called inactive. The source made the active and inactive calls. The calls were made as follows: active = growth percent below 10; inactive = the rest.

As for `Clc1ccc(-c2nc(-c3c[nH]c4ncccc34)cs2)cc1`, the growth is 98.7% [100 µM] with HCT-15 colon; 80.2% [100 µM] in the assay on HT29 colon; -11.3% [100 µM] (active) in the assay with SNB-75 CNS; 48.7% [100 µM] with SNB-19 CNS; 16.2% [100 µM] in the assay on U251 CNS; 43.9% [100 µM] with PC-3 prostate. Besides, the growth was 84.1% [100 µM] in the assay with SK-MEL-5 melanoma; 71.2% [100 µM] in the assay on UACC-62 melanoma; 62.6% [100 µM] in the assay on LOX IMVI melanoma; 94% [100 µM] in the assay on SK-MEL-28 melanoma; 72% [100 µM] in the assay on SK-MEL-2 melanoma; 34.7% [100 µM] in the assay on EKVX NSCLC. For the same compound, the growth is 62.4% [100 µM] in the assay with SN12C renal; 65.7% [100 µM] in the assay on UO-31 renal; 39.7% [100 µM] in the assay with TK-10 renal; 66.9% [100 µM] in the assay with ACHN renal; 49.4% [100 µM] in the assay with CAKI-1 renal; 109% [100 µM] in the assay with CCRF-CEM leukemia. For the same compound, in the assay with MOLT-4 leukemia, the growth is 98.1% [100 µM].

For the compound `S=c1[nH]c2cc(Cl)ccc2o1`, the growth in the assay with HCT-15 colon was 98.6%; in the assay with HT29 colon it was 105%; with SNB-75 CNS, 111%; with SNB-19 CNS it was 102%; with U251 CNS it was 104%; in the assay with PC-3 prostate, 88%. For the same compound, the growth is 96.6% in the assay on UACC-62 melanoma; 103% in the assay with LOX IMVI melanoma; 114% with SK-MEL-28 melanoma; 98.6% with SK-MEL-2 melanoma; 99.3% in the assay with EKVX NSCLC; 100% with SN12C renal. Besides, the growth in the assay on UO-31 renal was 87.9%; in the assay on TK-10 renal it was 94.6%; in the assay on ACHN renal, 98.7%; in the assay with CAKI-1 renal, 97.8%; in the assay with A498 renal it was 91.8%; with CCRF-CEM leukemia, -43.2% (active). For the same compound, the growth with MOLT-4 leukemia was 63.1%.

For `C#CC#CC#CC#CC#CC#CC#CC#CC[C@H]1OC[C@@H](COC(=O)O[C@@H](C(=O)O[C@H]2C[C@@]3(O)[C@@H](OC(=O)c4ccccc4)[C@@H]4[C@]5(OC(C)=O)CO[C@@H]5C[C@H](O)[C@@]4(C)C(=O)[C@H](OC(C)=O)C(=C2C)C3(C)C)[C@@H](NC(=O)c2ccccc2)c2ccccc2)O1`, the growth in the assay with HCT-15 colon was 95.2%; in the assay on HT29 colon, 7.9% (active); in the assay on SNB-75 CNS it was 32.8%; in the assay on SNB-19 CNS it was 55.8%; with U251 CNS it was 43.4%; with PC-3 prostate, 45.7%. Besides, the growth with SK-MEL-5 melanoma is 64.8%; in the assay on UACC-62 melanoma it was 50.9%; in the assay with LOX IMVI melanoma, 41.1%; in the assay on SK-MEL-28 melanoma, 62.8%; in the assay with SK-MEL-2 melanoma, 76.2%; in the assay with EKVX NSCLC it was 75.4%. In addition, the growth was 102% in the assay with UO-31 renal; 86.5% with TK-10 renal; 89.9% in the assay on ACHN renal; 79.6% in the assay on CAKI-1 renal; 36.2% with CCRF-CEM leukemia; 42.5% in the assay with MOLT-4 leukemia.

On to `COc1ccc2cc(Cn3cc[n+](Cc4ccc5ccccc5c4)c3)ccc2c1`, for which the growth in the assay on HCT-15 colon was 95.7%; in the assay with HT29 colon, -33.5% (active); in the assay with SNB-75 CNS, 18.9%; in the assay with SNB-19 CNS, 31.6%; in the assay on U251 CNS, 16.1%; with PC-3 prostate, 19%. For the same compound, the growth was -24% (active) with SK-MEL-5 melanoma; 15.2% in the assay on UACC-62 melanoma; 28.4% with LOX IMVI melanoma; 11.7% in the assay on SK-MEL-28 melanoma; -15.8% (active) in the assay on SK-MEL-2 melanoma; 50.5% in the assay with EKVX NSCLC. In addition, the growth with UO-31 renal was 84.4%; in the assay with TK-10 renal, 9.68% (active); in the assay on ACHN renal it was 98.8%; in the assay with CAKI-1 renal, 96%; with A498 renal it was 74.7%; in the assay on CCRF-CEM leukemia, 20.2%. For the same compound, the growth with MOLT-4 leukemia was 17.2%.

With `COc1ccc(Nc2ncc(C(N)=O)c(NCCCNC(=O)C3CCC3)n2)cc1`, the growth in the assay on HCT-15 colon was 82.1%; in the assay with HT29 colon, 70.7%; with SNB-75 CNS it was 49.7%; in the assay on SNB-19 CNS, 75.5%; in the assay on U251 CNS, 56.3%; in the assay on PC-3 prostate, 62.8%. The growth in the assay on UACC-62 melanoma was 77.8%; with LOX IMVI melanoma, 73.1%; in the assay on SK-MEL-28 melanoma it was 94.2%; in the assay on SK-MEL-2 melanoma it was 51.8%; with EKVX NSCLC it was 96.2%; in the assay with SN12C renal, 30.9%. Moreover, the growth in the assay on UO-31 renal was 2.37% (active); in the assay with TK-10 renal, 34.4%; with ACHN renal, 44.9%; in the assay with CAKI-1 renal it was 34.7%; in the assay on A498 renal, 105%; with CCRF-CEM leukemia, 43.7%. Further, the growth with MOLT-4 leukemia was 38.7%.

Regarding `COC(=O)Cc1nc(C#N)c(N(C)C)o1`, the growth with HCT-15 colon is 99.4%; with HT29 colon, 106%; with SNB-75 CNS, 78.5%; in the assay on SNB-19 CNS, 96.1%; in the assay on U251 CNS, 98.8%; in the assay with PC-3 prostate it was 99.4%. For the same compound, the growth in the assay with UACC-62 melanoma is 87.6%; with LOX IMVI melanoma, 97.7%; in the assay with SK-MEL-28 melanoma, 104%; in the assay on SK-MEL-2 melanoma it was 89.4%; in the assay on EKVX NSCLC, 116%; with SN12C renal it was 90.3%. Also, the growth in the assay with UO-31 renal was 82.4%; with TK-10 renal, 93.3%; with ACHN renal, 101%; in the assay with CAKI-1 renal, 97.2%; in the assay on A498 renal, 125%; in the assay with CCRF-CEM leukemia, 92.9%. The growth in the assay with MOLT-4 leukemia is 97.6%.

Regarding `Cc1ncc(C(=O)Nc2ccc(CN3CCN(C)CC3)c(C(F)(F)F)c2)cc1C#Cc1cnc(N)c2ccncc12`, the growth is -31.8% (active) with HCT-15 colon; -44.8% (active) with HT29 colon; -67.7% (active) with SNB-75 CNS; -45.6% (active) in the assay with SNB-19 CNS; -92.7% (active) in the assay on U251 CNS; -90.8% (active) in the assay with SK-MEL-5 melanoma. For the same compound, the growth in the assay with UACC-62 melanoma was -83.8% (active); with LOX IMVI melanoma, -93.3% (active); in the assay with SK-MEL-28 melanoma, -81.3% (active); in the assay with SK-MEL-2 melanoma, -55.8% (active); with EKVX NSCLC, -18.9% (active); in the assay on SN12C renal it was -26.8% (active). Also, the growth with UO-31 renal is -42.2% (active); with TK-10 renal, -59% (active); in the assay with ACHN renal, -64.3% (active); in the assay on CAKI-1 renal, -56.8% (active); in the assay with A498 renal, -90.2% (active); with CCRF-CEM leukemia it was -23.3% (active).

As for `CCN1C(=O)N(CC)C2C1NN=c1s/c(=C\c3ccccc3Br)c(=O)n12` (stereo not given), the growth in the assay on HCT-15 colon was 8.51% (active); with HT29 colon, 4.72% (active); with SNB-75 CNS it was 10.1%; in the assay with SNB-19 CNS it was 26.8%; in the assay with U251 CNS it was 5.61% (active); with SK-MEL-5 melanoma, -17.6% (active). The growth in the assay on UACC-62 melanoma is 24.5%; with LOX IMVI melanoma it was 16.3%; in the assay on SK-MEL-28 melanoma it was 57.4%; in the assay on SK-MEL-2 melanoma it was 51.1%; in the assay with EKVX NSCLC, 47.7%; in the assay with SN12C renal, 24.8%. The growth is 36.2% in the assay with UO-31 renal; 70.9% in the assay on TK-10 renal; 26.1% with ACHN renal; 24.7% in the assay with CAKI-1 renal; -1.67% (active) in the assay on A498 renal; 14.5% in the assay on CCRF-CEM leukemia. In addition, the growth with MOLT-4 leukemia was 15.2%.
